High-throughput results: PubChem BioAssay, National Center for Advancing Translational Sciences (NCATS)
Pf Dd2 growth: qHTS Primary assay for Inhibitors of Plasmodium falciparum Dd2 growth in vitro; AID 1347417, 2020; 120,000 compounds, 4.3% hits; P. falciparum Dd2 growth, SYBR Green, 72 h; Potency, µM (series often up to 28.9 µM), for the others: at the top dose activity, negative = inhibition, usual class: inhibitors; active = well fitted inhibition curve with a large enough effect;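 note: plate controls were DMSO vehicle for no effect and reference drug for full effect; nearly all actives have a fitted effect of over 65% in size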
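Readout: SYBR Green fluorescence, 485 nm excitation, 535 nm emission, after ~16 h lysis at 37C. Before that, Dd2-infected red cells (2.5% hematocrit) grew 72 h with compound, 29 uM top final concentration.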
An asterisk follows results filed as active; i = inactive; [ ] = another dose, or the depositor's remark. This excerpt belongs to a sample that is enriched for hits. Potency is the fitted concentration of half-maximal effect.

SMILES | Pf Dd2 growth
COc1ccc(-c2nn(C)c3sc(C(=O)NCCN(C)C)cc23)cc1OC | -32%
COCc1cc(C[C@@H]2CC[C@H](O)[C@@H](CNC3CCN(C)CC3)O2)no1 | 28%[44.1 µM]
CSCCNC(=O)c1cc(Br)cn2ccnc12 | -19%[44.1 µM]
CCC(C)NC(=O)C1COC2(CCCCC2)N1C(=O)c1cccc(F)c1 (stereo not drawn) | -23%
COc1ccc(OC)c(S(=O)(=O)N[C@H]2CO[C@H]3[C@@H]2OC[C@H]3OC(=O)Nc2cccc(C(F)(F)F)c2)c1 | -18%
O=C([C@@H]1C[C@H](F)CN1C(=O)c1cccc(F)c1)N1CCOCC1 | 6%
CC(C)NC(=O)C[C@@H]1C[C@H]2O[C@H](CNC3CCC3)[C@@H](O)[C@H]2O1 | 32%[44.1 µM]
COc1ccc(CNC(=O)c2cc3c(s2)CCN(C(C)=O)C3)cc1 | i
CCn1cc(C(=O)NCCc2ccccc2)c(=O)c2cc(S(=O)(=O)N(C)C3CCCCC3)ccc21 | -7%
COCCNC(=O)C1CN(Cc2ccccc2)C(=O)N1 (stereo not drawn) | 8%[44.1 µM]
COc1ncccc1-c1cc(-c2ccc(=O)[nH]c2)c2cncn2c1 | i
CC(C)NC(=O)NC[C@H]1OC[C@@H](NCc2cccc(C#N)c2)[C@@H]1O | -18%[44.1 µM]
CCOc1ccc(C2Cn3nnc(-c4nc(-c5cccc(C)c5)no4)c3CO2)cc1 (stereo not drawn) | -26%
COCCN1C(=O)[C@H]2CN(Cc3cccc(C)c3)C[C@H]2C1=O | -24%
CNc1nc2c(s1)C(c1ccc(Cl)cc1)CC(=O)N2 (stereo not drawn) | -14%
COc1cccc(C(=O)N(C)Cc2cccc(C(F)(F)F)c2)c1 | -26%[44.1 µM]
Cc1ccc(COC(=O)c2[nH]c3c(c2C)C(=O)CC(c2ccc(Cl)cc2)C3)cc1 (stereo not drawn) | -6%
c1ccc(CN2CCC(Oc3cnc4c(ccn4-c4cncnc4)c3)CC2)cc1 | -7%[44.1 µM]
O=S(=O)(c1cccc(Cl)c1)c1nnn2c1nc(NC1CCCC1)c1sccc12 | 13µM*
CCC(=O)Nc1ccc(C2(C(=O)N3CCCCCC3)CCC2)cc1 | -1%
O=C(Nc1ccc(O)c(-c2nc3ccccc3o2)c1)c1sc2ccccc2c1Cl | 0%
COCCn1ccc2c(C3=CCOCC3)nc(-c3cccc(O)c3)cc21 | i
O=S(=O)(c1ccc2c(c1)CCCC2)N1CCCC(Cn2cnc3cccnc32)C1 (stereo not drawn) | -7%
COc1ccc(-c2ccccc2)cc1N1C(=O)[C@@H]2C[C@H]1CN2C(=O)C(C)(C)N | -28%
CC1=C[C@@H](CNC2CCOCC2)[C@H](C(C)C)C[C@H]1Cc1nc2ccccc2[nH]1 | -13%[44.1 µM]
SMILES | Pf Dd2 growth
CC1(c2ccccc2)N(Cc2ccccc2C#N)C(=O)OC12CCN(c1ccncc1)CC2 (stereo not drawn) | 11µM*
CNC(=O)[C@@H]1CN(C(=O)c2ccc(Br)cc2F)C[C@H]1CO | 12%
CC(C)NC(=O)N1CCNc2cnc(Nc3cccc(F)c3)nc2C1 | -7%[44.1 µM]
CC(C)(Oc1ccc2c(c1)CCC2)C(=O)N1CCC2(CCCNC2=O)C1 (stereo not drawn) | -2%
COc1cc(C2C(C(=O)Nc3ccc(C)cc3C)=C(C)Nc3nc(SCc4ccccc4)nn32)cc(OC)c1OC (stereo not drawn) | -2%
COc1ccc(N2CCN(c3nc(C(=O)NCc4ccccc4C)cs3)CC2)cc1 | 8.9µM*
CC(C)Oc1ccc(CN2CCc3nc(N4CCN(C)CC4)[nH]c(=O)c3CC2)cc1 | 19%[5.79 µM]
COC[C@@H]1CN(C(=O)c2ccc3[nH]ccc3c2)C[C@H]1c1nc(C)no1 | 16%
CN(CC1CCOCC1)C(=O)NCc1cccc(F)c1 | 7%
COc1ncc(CN2CCc3c(n(Cc4cccnc4)n(-c4ccccc4)c3=O)C2)cn1 | 39%[44.1 µM]
O=C1NCCCCCN(S(=O)(=O)c2ccccc2)[C@H]2CCCC[C@@H]12 | -4%
C=CCNC(=O)c1ccc2cc[nH]c2n1 | 13%[44.1 µM]
CCC[C@@H]1CN(c2nc(SC)ncc2C(=O)OCC)C[C@H]1N(C)C | 13µM*
Cc1ccc(-c2nn3c(C)nnc3c3ccccc23)cc1S(=O)(=O)NC(C)(C)CO | -29%
CS(=O)(=O)c1ccc(CN2CCOC[C@H]2c2ncc(-c3ccc(Cl)cc3)[nH]2)cc1 | 11µM*
Cc1cc(Cl)ccc1NC(=O)N1CCC(n2cnnc2C2CC2)C1 (stereo not drawn) | -39%
CC(C)(C)OC(=O)N1CCC(c2c(C(=O)N3CCN(c4ccccc4F)CC3)cnn2C(C)(C)C)CC1 | 10µM*
COc1ccccc1C(=O)NC(=O)Nc1ccc(-n2nc(C(F)(F)F)cc2C(F)(F)F)cc1 | 11µM*
Cc1ccc(NC(=O)CN2C(=O)C3(SCC(=O)N3c3ccc(F)c(F)c3)c3ccccc32)c(C)c1 (stereo not drawn) | 14µM*
CCOC(=O)c1cccc(NC(=O)N2CC[C@@H](CC(=O)NCc3cccc4ccccc34)[C@@H](CC)C2)c1 | -13%
COC[C@H]1CCCN1C(=O)C[C@@H]1O[C@H](CNS(=O)(=O)c2ccc(Cl)cc2)[C@@H](O)[C@H]1O | -1%
Cc1cc(F)ccc1OC1CN(C(=O)c2ccccn2)C1 | 0%[44.1 µM]
